# Screening data (PubChem)
# An excerpt weighted towards active compounds, which were near 3.6% of everything screened.
# mHTT-CaM PPI inh: mutant huntingtin-calmodulin interaction inhibitors – biochemical, AlphaScreen, primary screen | AlphaScreen His-mHTT/GST-CaM binding, luminescence | inhibition, % at 15 µM | 3.6% of 190,000 active | AID 1671202, 2021;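 note: 0% = both proteins with DMSO and 100% = one protein alone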
# Pf apPOL block: Pf-apPOL inhibitors, biochemical, fluorescence | 0.25% of 210,000 active | inhibition, % at 10 µM | Recombinant Pf-apPOL, molecular beacon fluorescence, 1.5 h | Plasmodium falciparum apicoplast DNA polymerase (apPOL) | AID 1794808, 2022
# * marks the source's active call; other numbers are inactive results; / = no result shown; ! = not active in a repeat. Cut-off read from the data, not from the text of the source: active = inhibition above about 50%; inactive = the rest.
SMILES,mHTT-CaM PPI inh,Pf apPOL block
Oc1ccccc1N=Cc1cc(Br)cc(Br)c1O,55.0*,-4.3
CC(=O)Nc1ccc(SC[C@H](Cc2ccccc2)N2CCN(CCc3ccccc3)CCC2=O)cc1,99.9*,-2.7
COc1ccc([N+](=O)[O-])cc1C1=N/C(=C/c2ccccc2Cl)C(=O)O1,-2.0,-4.3
Cc1ccc2c(c1)C1C=CCC1C(c1ccccc1Br)N2 (configuration not stated),77.0*,-8.2
O=S(=O)(NCCO)c1ccc2c(c1)C(=NO)c1cc(S(=O)(=O)NCCO)ccc1-2,2.0,-3.2
CN(C)c1ccc(NC(=O)c2ccc(Cl)cc2)cc1,-0.9,7.1
O=C(Nc1ccc(N2CCCCC2)cc1)c1ccccc1[N+](=O)[O-],19.5,-30.1
Cc1cccc(N=Cc2cc3c(cc2[N+](=O)[O-])OCO3)c1,86.0*,1.7
O=C(Cc1cccs1)OCc1cc(-c2ccc(F)cc2F)on1,-98.7,2.3
Cc1ccc(CNC(=O)c2ccc(N3C(=O)NC4CC3(C)Oc3ccccc34)cc2)cc1 (configuration not stated),55.0*,-7.8
Cc1cc([N+](=O)[O-])ccc1NCc1c[nH]c2ccccc12,68.6*,1.5
COc1ccccc1-c1noc(C2CCCN2C(=O)NC2CCCCC2)n1 (configuration not stated),3.8,-3.6
Cc1ccc(-c2ccc(/C=C/C(=O)c3ccco3)o2)cc1,31.2,-14.4
COc1cc(C(=O)Nc2nnc(Cc3ccc(Cl)cc3)s2)c([N+](=O)[O-])cc1OC,22.1,10.2
CC(C)N(C(=O)c1ccccc1F)C(C)C,81.7*,-5.7
COc1cccc(C2C3=C(Nc4c2c(=O)n(C)c(=O)n4C)c2ccccc2C3=O)c1 (configuration not stated),5.0,1.4
Cc1ccc(C)c(NC(=O)Cc2nc(-c3ccccn3)n[nH]2)c1,98.8*,-11.5
COc1ccc(C)cc1-n1cnc2cc(C(=O)NCC(OC)OC)ccc21,5.0,-1.6
CCn1cc2c3c(cccc31)CN(C(C)=O)CC2,4.7,-2.9
CN1CCCc2cc(C(CNC(=O)Nc3cccs3)N3CCCC3)ccc21 (configuration not stated),55.4*,2.2
OC(C#CC(O)(c1ccccc1)c1ccccc1)c1cccs1 (configuration not stated),-0.8,-3.6
O=C(c1ccc([N+](=O)[O-])cc1)N1CCN(Cc2c[nH]c3ccccc23)CC1,20.5,-1.8
C=CCc1ccc(OCC(O)CN2CCN(CC)CC2)c(OC)c1 (configuration not stated),8.2,-1.8
Cc1ccc(NC(=O)CC2SC(=N)NC2=O)cc1 (configuration not stated),-4.0,-4.3
NC(=O)c1cc2ccc(O)cc2oc1=Nc1ccc(F)cc1,31.0,-1.1
SMILES,mHTT-CaM PPI inh,Pf apPOL block
O=C1OCCN1C(=O)[C@H]1[C@H](c2ccc(F)cc2)C(c2cccc(Cl)c2)=NN1c1ccc(Br)cc1,93.6*,-4.2
CCN(Cc1cc(-c2ccc(C)cc2C)on1)C(=O)c1ccc(C)cc1,-21.8,1.2
CC1=NN(C(=O)c2cccc(Cl)c2)C(O)(c2ccc(Cl)cc2)C1 (configuration not stated),54.0*,-7.7
Cc1ccc(-c2csc(/C(C#N)=C/c3cccc(O)c3)n2)cc1,97.1*,-3.8
COCCn1c(-c2ccccc2)cnc1SCC(=O)Nc1ccccc1,0.2,-15.3
Cc1ccnc(Nc2ccc(N3CCN(C(=O)c4cnccn4)CC3)nn2)c1,90.4*,-7.8
Cc1cccc2sc(NC(=O)CN(C)S(=O)(=O)c3ccc(Br)s3)nc12,92.0*,1.2
CCN(CC)CCNC(=O)CN1C(=O)/C(=C/c2ccc(C(F)(F)F)cc2)Sc2ccccc21,100.0*,-3.5
CCOc1ccc(C=Nc2c(C)n(C)n(-c3ccccc3)c2=O)cc1,4.0,-1.8
CCOc1cccc2c1OC(c1ccc(OC)c(OC)c1OC)N1N=C(c3ccc(C)o3)CC21 (configuration not stated),61.0*,-15.1
COc1ccccc1-n1cnc2cc(NC(=O)c3cc(OC)c(OC)c(OC)c3)ccc21,21.0,-2.3
COc1ccc(C(C)NC(=O)c2ccccc2)cc1OC (configuration not stated),-3.1,-12.7
CCCCCCCC(=O)NN1C(=O)C(=Cc2ccc(O)c(OC)c2)SC1=S,88.1*,-65.9
CCn1cc2c3c(cccc31)CN(C(=O)Cc1ccc(F)cc1)CC2,64.2*,-5.1
Cc1ccc(C2=N/C(=C\c3ccccc3Br)C(=O)O2)cc1[N+](=O)[O-],0.0,1.5
COc1ccc(/C=C2/N=C(c3ccc(Cl)cc3)OC2=O)cc1OC,6.0,-2.5
Cc1ccc(NC(=O)Nc2nnc(SCCN3CCOCC3)s2)cc1C,-0.9,-2.3
O=C(CSc1nnc2ccc(-c3ccco3)nn12)c1cccc([N+](=O)[O-])c1,18.7,22.3
COc1ccc(CN([C@H](CO)CC(C)C)S(=O)(=O)N(Cc2ccccc2)[C@H](CO)CC(C)C)cc1,97.8*,-1.2
COc1ccc(OCCNc2ccc(C(F)(F)F)cc2[N+](=O)[O-])cc1,26.0,-1.6
Cc1cc(OCC(=O)Nc2cccc(Br)c2)nc(N2CCCC2)n1,24.0,0.7
Cc1ccc(S(=O)(=O)N2CCC(=O)N([C@H](COCc3cccc(Cl)c3)C(C)C)CC2)cc1,-3.1,-3.4
Cc1ccc(NC(=O)c2cc3ccccc3oc2=O)c(Br)c1,5.0,-3.3
CCCCNC(=O)C1CC(c2cc(OC)ccc2OC)=NO1 (configuration not stated),0.6,-3.6
CC(=O)Nc1ccc2c(c1)C1C=CCC1C(c1ccccc1F)N2 (configuration not stated),72.8*,-0.7
SMILES,mHTT-CaM PPI inh,Pf apPOL block
O=C(C1CC1)N1CCc2cc(Br)cc(S(=O)(=O)Nc3ccc4c(c3)OCCO4)c21,17.0,0.6
O=C1NC(=Nc2ccccc2Cl)S/C1=C/c1ccc([N+](=O)[O-])cc1,43.0,18.7
CSc1cccc(NC(=O)N2CCC3(CC2)Nc2cc(F)ccc2-n2cccc23)c1,25.1,-1.6
CCn1cc(/C=C2\C(=O)NC(=O)N(c3ccc(F)cc3)C2=O)c2ccccc21,8.0,-4.0
CN(C)S(=O)(=O)N1CCN(Cc2nc3ccccc3[nH]2)CC1,-14.6,-4.4
COc1ccc(Nc2c(Cl)cc(OC)cc2Cl)cc1,/,-4.8
C[C@H]1COc2cccc(N3CCN(Cc4ccccc4F)CC3)c2S(=O)(=O)N1,-14.5,-4.5
COc1cc(C(C[N+](=O)[O-])c2c(C)[nH]c3ccccc23)cc(OC)c1OC (configuration not stated),42.2,6.6
CCOc1ccccc1NC(=O)c1c(NCc2ccccn2)sc2c1CCC2,58.0*,-10.2
COc1cc(/C=C2\C(=O)NN(c3ccc(C)c(C)c3)C2=O)cc(OC)c1OC,50.0,11.3
CCOC(=O)c1ccc(NC(=O)N2CCCC2c2cc(C(C)C)on2)cc1 (configuration not stated),-6.2,-2.5
Cc1ccc(C(NC(=O)CC(C)C)c2ccc3cccnc3c2O)cc1 (configuration not stated),34.0,-1.9
COc1ccc(C(C(=O)Nc2ccc3c(c2)OCO3)N(C)C(=O)Cc2c[nH]c3ccccc23)cc1 (configuration not stated),75.0*,-10.7
Cc1c(C(=O)Nc2ccccc2Cl)oc2ccc(S(=O)(=O)N3CCCC3)cc12,4.0,-15.4
COc1cc(C=C2SC(=S)N(c3ccc(O)c(C(=O)O)c3)C2=O)ccc1O,54.3*,6.2
CC(NC(=O)CC1Sc2ccccc2NC1=O)C(C)(C)C (configuration not stated),-11.8,1.9
Cc1ccc(N2C(=O)c3cccnc3C2CC(=O)N2CCCCC2)cc1 (configuration not stated),-2.8,-3.9
CSc1ccc(CCN2C(=O)CCC2(C)C(=O)NC2CCCC2)cc1 (configuration not stated),-5.5,-2.0
